# Data reported in PubChem BioAssay (NCI).
# About 83,000 compounds went through this panel and 20% of them were active in at least one assay; those are over-represented in the sample as a whole.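 Growth was measured after 48 h exposure to one concentration of compound in 96-well plates. Values under 10 count as active.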 A number with no mark means an inactive call. Activity calls are given as the source filed them.
# Tested on: SF-295 CNS
# Experiment: NCI-60 one-dose screen, 48 h (100 = growth as untreated, 0 = no growth, -100 = all killed)
# Settings: 10 µM unless noted
row,Compound,growth
1,CN(C)c1ccc(/C=C/c2n(Cc3ccc4ccccc4c3)c3ccccc3[n+]2Cc2ccc3ccccc3c2)cc1,-98.9% (active)
2,Cc1nn(-c2ccccc2)c2nc(C)n(CC(=O)N/N=C/c3ccccc3O)c(=O)c12,23.6%
3,CC1=C(C)C(=O)C(N2CCSCC2)=CC1=O,104%
4,NC(=O)c1ccc(-c2ccc3ncnc(N4CCc5cc(F)c(Cl)cc54)c3c2)cn1,79.4%
5,Cn1ncc2c(N)nc(Oc3ccccc3-c3ccccc3)nc21,27.2%
6,C=CC[n+]1cccc2c3ccccc3ccc21,21.4%
7,COc1ccc2nc(NC(=O)c3ccc(N(C)C)cc3)sc2c1,59%
8,O=C(N/N=C/c1ccoc1)c1[nH]c2ccc(Br)cc2c1-c1ccccc1,-97.9% (active)
9,O=C(Nc1ccc(-c2ccc3c(c2)NC(=O)/C3=C\c2ccc[nH]2)cc1)Nc1ccc(Cl)c(C(F)(F)F)c1,38.4%
10,CN1C(=O)/C(=C/c2ccco2)S/C1=N/c1nccs1,102%
11,COc1cccc2nc(Nc3cccc(NC(=O)c4ccc(CN5CCN(C)CC5)c(C(F)(F)F)c4)c3)ccc12,-95.1% (active)
12,Fc1cccc(CNc2nc(SCCN3CCOCC3)nc3c2cnn3CC(Cl)c2ccc(Br)cc2)c1 (configuration not stated),-10.5% (active)
13,CCCCNc1ccc2c3c(cccc13)C(=O)N(c1cccc(-c3nn(-c4ccccc4)cc3-c3nc4ccccc4s3)c1)C2=O,104%
14,N/C(=N\c1nc2ccccc2s1)NC(=O)Nc1ccccc1[N+](=O)[O-],1.71% (active)
15,Cc1ccc(C(=O)Nc2cc(-c3ccncc3)cc(C(F)(F)F)c2)cc1C#Cc1cnc2cccnn12,46.3%
16,CCN1C(=O)N(CC)C2NNC(Sc3c(C(=O)O)c4ccccc4n(CCC(C)C)c3=O)=NC21 (configuration not stated),-16.5% (active)
17,CC1=C(C(=O)OCc2ccccc2)C(c2ccc(N(C)C)cc2)n2c(nc3ccccc32)N1 (configuration not stated),57.3%
18,COc1cc(/C=C/C(=O)c2cnn(-c3cc(=O)[nH]c4ccc(Br)cc34)c2C)cc(OC)c1OC,-61.8% (active)
19,S=C(Nc1ccc(OCc2nc3ccc(Cl)cc3[nH]2)cc1)NC1CCCCC1,-15.9% (active)
20,Nc1nn2c(-c3cc4cc(Br)ccc4oc3=O)ccnc2c1N=Nc1ccc(S(N)(=O)=O)cc1,62.2%
21,CCN(C(=O)CN1C(=O)/C(=C/c2ccco2)SC1=S)C1CCS(=O)(=O)C1 (configuration not stated),105%
22,Cn1cc(Nc2ncnc(-c3ccc(N4CCCC4)c(C#N)c3)n2)cn1,93.2%
23,O=C1Nc2ccccc2/C1=C\c1ccc(OCC(=O)c2ccc(Br)cc2)cc1,58.6%
24,COc1cc(CNC(=O)C[C@H](C)CCC=C(C)C)ccc1OCc1cn(-c2ccc(Br)cc2)nn1,63.2%

# Tested on: SF-539 CNS
# Experiment: as above
# Settings: 10 µM unless noted
row,Compound,growth
1,CN(C(=O)CN1C(=O)/C(=C/c2ccco2)SC1=S)C1CCS(=O)(=O)C1 (configuration not stated),104%
2,O=C(c1ccc(Cl)cc1)C1[C@H](c2ccccc2Cl)[C@@H](c2ccccc2)NC12C(=O)Nc1ccccc12 (some centres not stated),-89.7% (active)
3,Cc1ccc(Nc2nnc(-c3c[nH]c4ccccc34)o2)c(C)c1,-32.4% (active)
4,Cc1ccccc1NC(=O)c1cccc(NC(=O)CCl)c1,51.3%
5,Clc1ccc(CNc2nc(SCCN3CCOCC3)nc3c2cnn3CC(Cl)c2ccc(Br)cc2)cc1 (configuration not stated),27.4%
6,CCc1ccc(SC2c3cc(OC)ccc3Oc3nc(N)c(C#N)c(N)c32)cc1 (configuration not stated),-62.1% (active)
7,O=C(N/N=C/c1ccc(B(O)O)s1)c1[nH]c2ccc(Br)cc2c1-c1ccccc1,-98.8% (active)
8,CCN1C(=O)N(CC)C2NNC(Sc3c(C(=O)O)c4ccccc4n(CC(C)C)c3=O)=NC21 (configuration not stated),-29% (active)
9,COc1ccc(/C=C/c2nc3ccccc3c(=O)n2CC(=O)Nc2ccccc2)cc1,32.4%
10,COc1ccc2[nH]c(=O)c(CSc3ccccc3Nc3nccc(-c4ccc5c(c4)OCO5)n3)cc2c1,95%
11,Cc1ccc(Cl)cc1NC(=O)N/C(N)=N/c1nc2ccccc2s1,-51.2% (active)
12,COc1ccc(OC)c(Cn2cc(C#N)c(N)c2C(=O)c2ccc(Br)cc2)c1,47.7%
13,Cc1ccc(-c2cc(-c3ccccc3)[nH]c(=O)c2C#N)cc1,81.9%
14,Cc1ccc(C(C(=O)NC2CCCCC2)N(Cc2ccccc2Cl)C(=O)c2ccc(CN3CCOCC3)o2)o1 (configuration not stated),99.4%
15,CN(C)c1ccc(/C=C/c2n(Cc3ccc4ccccc4c3)c3ccccc3[n+]2Cc2ccc3ccccc3c2)cc1,-95.3% (active)
16,Cc1nn(-c2ccccc2)c2nc(C)n(CC(=O)N/N=C/c3ccccc3O)c(=O)c12,21.8%
17,CC1=C(C)C(=O)C(N2CCSCC2)=CC1=O,96.2%
18,NC(=O)c1ccc(-c2ccc3ncnc(N4CCc5cc(F)c(Cl)cc54)c3c2)cn1,63%
19,Cn1ncc2c(N)nc(Oc3ccccc3-c3ccccc3)nc21,25.9%

row,Compound,growth
1,C=CC[n+]1cccc2c3ccccc3ccc21,66.6%
2,COc1ccc2nc(NC(=O)c3ccc(N(C)C)cc3)sc2c1,90%
3,O=C(N/N=C/c1ccoc1)c1[nH]c2ccc(Br)cc2c1-c1ccccc1,-97.6% (active)
4,O=C(Nc1ccc(-c2ccc3c(c2)NC(=O)/C3=C\c2ccc[nH]2)cc1)Nc1ccc(Cl)c(C(F)(F)F)c1,44.2%
5,CN1C(=O)/C(=C/c2ccco2)S/C1=N/c1nccs1,103%
6,COc1cccc2nc(Nc3cccc(NC(=O)c4ccc(CN5CCN(C)CC5)c(C(F)(F)F)c4)c3)ccc12,-100% (active)
7,Fc1cccc(CNc2nc(SCCN3CCOCC3)nc3c2cnn3CC(Cl)c2ccc(Br)cc2)c1 (configuration not stated),10.8%
8,CCCCNc1ccc2c3c(cccc13)C(=O)N(c1cccc(-c3nn(-c4ccccc4)cc3-c3nc4ccccc4s3)c1)C2=O,101%
9,N/C(=N\c1nc2ccccc2s1)NC(=O)Nc1ccccc1[N+](=O)[O-],-41.1% (active)
10,Cc1ccc(C(=O)Nc2cc(-c3ccncc3)cc(C(F)(F)F)c2)cc1C#Cc1cnc2cccnn12,32.3%
11,CCN1C(=O)N(CC)C2NNC(Sc3c(C(=O)O)c4ccccc4n(CCC(C)C)c3=O)=NC21 (configuration not stated),-53.4% (active)
12,CC1=C(C(=O)OCc2ccccc2)C(c2ccc(N(C)C)cc2)n2c(nc3ccccc32)N1 (configuration not stated),86.4%
13,COc1cc(/C=C/C(=O)c2cnn(-c3cc(=O)[nH]c4ccc(Br)cc34)c2C)cc(OC)c1OC,-78.8% (active)
14,S=C(Nc1ccc(OCc2nc3ccc(Cl)cc3[nH]2)cc1)NC1CCCCC1,-79.3% (active)
15,Nc1nn2c(-c3cc4cc(Br)ccc4oc3=O)ccnc2c1N=Nc1ccc(S(N)(=O)=O)cc1,55.1%
16,CCN(C(=O)CN1C(=O)/C(=C/c2ccco2)SC1=S)C1CCS(=O)(=O)C1 (configuration not stated),98%
17,Cn1cc(Nc2ncnc(-c3ccc(N4CCCC4)c(C#N)c3)n2)cn1,65.2%
18,O=C1Nc2ccccc2/C1=C\c1ccc(OCC(=O)c2ccc(Br)cc2)cc1,81.5%
19,COc1cc(CNC(=O)C[C@H](C)CCC=C(C)C)ccc1OCc1cn(-c2ccc(Br)cc2)nn1,51.2%
